Most compounds without a hit are left out; they make up all but 19% or so of the library.
DT40 TDP1 no CPT: qHTS for Inhibitors of human tyrosyl-DNA phosphodiesterase 1 (TDP1): qHTS in cells in absence of CPT; DT40 Tdp1-/- hTDP1 cells, no CPT, ATP luminescence, 48 h; Potency, µM (top dose mostly 46.2 µM), without a hit: at the top dose activity change, negative = growth inhibition, usual class: inhibitors; hit rate 15% among 420,000; AID 686978, 2013; also: potency is read from the fitted curve at half-maximal effect; nearly all actives have a fitted effect of over 55% in size
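A cellular qHTS used chicken DT40 cells lacking endogenous Tdp1 but carrying stably transfected human TDP1. Compounds were applied without camptothecin, and cell growth kinetics were judged by ATP-dependent luminescence after ≥48 hr.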
HT1080 IDH1KD tx: qHTS for induction of synthetic lethality in tumor cells producing 2HG: qHTS for the HT-1080-IDH1KD cell line | HT-1080 IDH1 knockdown viability, ATP luminescence, 48 h | Potency, µM (titrated, usually from 46.1 µM), without a hit: at the top dose activity, negative = toxicity, hits mostly cytotoxic | hit rate 2% among 360,000 | AID 686971, 2013;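 also: potency is read from the fitted curve at half-maximal effect; 0% = DMSO wells and -100% = cell-free medium wells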
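Using the IDH1-knockdown HT-1080 line run in the same batch and compound series as the NT line, viability after 48 h at 37 °C was determined by CellTiter-Glo luminescence and expressed as % activity.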
HT1080NT lethal: qHTS for induction of synthetic lethality in tumor cells producing 2HG: qHTS for the HT-1080-NT fibrosarcoma cell line | HT-1080-NT fibrosarcoma viability, CellTiter-Glo ATP luminescence, 48 h | hit rate 1.6% among 360,000 | Potency, µM (series often up to 46.1 µM), for inactives: at the top dose activity, negative = less viability, most hits filed as cytotoxic;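 also: NT is the 2HG producing partner of a matched IDH1 knockdown line; potency is read from the fitted curve at half-maximal effect; 0% = DMSO-treated cells and -100% = media-only wells without cells; nearly all actives have a fitted effect of over 55% in size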
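Toxicity toward the 2HG-producing NT line was scored as %Activity, normalised to DMSO and no-cell wells, from CellTiter-Glo luminescence after 48 hours' treatment.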
IL-1B inflam inh: qHTS for Inhibitors of Inflammasome Signaling: IL-1-beta AlphaLISA Primary Screen; THP-1 LPS/ATP IL-1B secretion, AlphaLISA, 16 h; stronger effect = lower value; activity change, % at 57.5 µM; hit rate 4.7% among 360,000; AID 743279, 2014; in the data active = activity change below about -50%; inconclusive = mostly about -30% to -49%
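THP-1 cells pretreated 1 hr with compounds (up to 57.5 uM final), then stimulated with LPS (250 ng/mL final) plus ATP (1.25 mM final); secreted IL-1B measured by AlphaLISA after 16 hr, decreased signal indicating inhibition.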
TDP1 cell CPT: qHTS for Inhibitors of human tyrosyl-DNA phosphodiesterase 1 (TDP1): qHTS in cells in presence of CPT. hit rate 12% among 420,000. Potency, µM (top dose mostly 46.2 µM), inactives show top-dose activity change, negative = growth inhibition, most hits filed as inhibitors. AID 686979, 2013. chicken DT40 Tdp1-/-;hTDP1 cells + 20 nM CPT, ATP luminescence, 48 h; also: potency is read from the fitted curve at half-maximal effect; nearly all actives have a fitted effect of over 55% in size
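Cell growth measured by CellTiter-Glo luminescence after a minimum 48 h, 37 C compound exposure with 20 nM CPT in Tdp1-knockout DT40 cells stably expressing hTDP1, seeded 400/well; qHTS titration format.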
The depositor's hits bear a star; ? = inconclusive; / = no result given; [ ] = another dose, or the depositor's remark. Unless noted, calls follow the shape of the dose curve; as a rule, active = well fitted curve in the direction sought with a large enough effect; inconclusive = small, poorly fitted or top-dose-only effect, or another doubt; inactive = no such curve, though single readings can be large; an effect the other way counts as inactive or inconclusive. Unless noted, % is scaled to controls: 0 for no effect and ±100 for the full control effect.

SMILES	DT40 TDP1 no CPT	HT1080 IDH1KD tx	HT1080NT lethal	IL-1B inflam inh	TDP1 cell CPT
COc1ccc(C(=O)Nc2ccccc2C)cc1S(=O)(=O)N1CCOCC1	13%	10%	24%	-11	20%
CN(C)S(=O)(=O)c1cccc(CSCc2cccc(S(=O)(=O)N(C)C)c2)c1	2.6µM*	?	?	?	5.8µM*
CCOc1ccccc1C(=O)NCc1ccc2c(c1)CCN2C(C)=O	1.6µM*	/	/	/	0.92µM*
CN1CCN(c2ccc(NC(=O)c3cc4ccccc4o3)cc2)CC1	?	-2%	-12%	-6	-26%
COc1cc(NC(=O)CN2CCN(c3ccccc3O)CC2)c(C)cc1[N+](=O)[O-]	?	-5%	-3%	0	12µM*
Cc1ccc2nc(-c3ccccc3)cc(C(=O)N3CCN(S(=O)(=O)c4c(C)noc4C)CC3)c2c1	23µM*	-11%	-3%	-12	?
CC1CCCN(S(=O)(=O)c2ccc(NC(=O)C3CCN(C(=O)c4ccco4)CC3)cc2)C1 (stereo not given)	13µM*	-17%	-7%	15	21µM*
CCc1nn(-c2ccccc2)c2nc(-c3ccc(O)cc3)c3cc(OC)c(OC)cc3c12	-21%	/	/	/	1%
Cc1c(Cl)c([N+](=O)[O-])nn1CCCC(=O)N1CCN(c2ccccc2)CC1	-16%	4%	4%	-7	15µM*
COc1ccc(C2=NS(=O)(=O)N(C)C(C(=O)N3CCC(C)CC3)=C2)cc1	?	-2%	18%	22	?
O=S(=O)([O-])CCC[N+]1(CC#Cc2ccccc2)CCCCC1	15µM*	0%	-1%	5	16µM*
Cc1ccc2cccc(NC(=S)NC(=O)c3c(Br)cnn3C)c2n1	?	-18%	-21%	13	-25%
CCOC(=O)N1CCN(S(=O)(=O)c2ccc(C(=O)N(CCCN(C)C)c3nc4cc(OC)ccc4s3)cc2)CC1	-5%	12%	0%	?	-16%
CC(C)[C@H]1COCCS(=O)(=O)N1Cc1ccccc1F	?	0%	-1%	0	-29%
CCn1c(=O)n(CC)c2cc(N3CCCC3)c(NC(=O)c3ccc(OC)c(Br)c3)cc21	12µM*	0%	-13%	-4	16µM*
C[C@@H]1CN([C@H](C)CO)C(=O)c2cc(-c3ccc(C(=O)N(C)C)cc3)cnc2O[C@@H]1CN(C)C(=O)c1cccnc1	8%	0%	14%	6	4%
COc1cccc(CN(C)C(=O)c2ccccc2Sc2ccccc2C#N)c1	?	0%	-6%	-2	?
S=C(NCc1ccco1)N/N=C/c1ccc(Cl)cc1	21µM*	17%	10%	?	?
Cc1cccc(C)c1NC(=O)CN(C)C(=O)c1ccccc1OCc1ccc(F)cc1	-21%	0%	9%	1	-12%
O=C(Nc1ccc2ccccc2n1)Nc1cccs1	-26%	-8%	-17%	-2	-14%
C=CCNC(=O)c1onc(CSc2ccc(Cl)cc2)c1C(=O)O	-3%	?	-14%	32	-18%
CC(C)Nc1ncnc2c1cnn2-c1ccc(Cl)cc1	?	-7%	1%	-58*	?
CCCCN(CCCC)S(=O)(=O)c1ccc2oc(C(=O)NCc3ccc(C)cc3)c(C)c2c1	13µM*	/	/	/	8.2µM*
Cc1ccc(CC(=O)Nc2ccc(F)c([N+](=O)[O-])c2)cc1	0%	6%	10%	0	?
O=C(NC(=S)Nc1ccc(-c2ccccc2)cc1)c1ccccc1	?	0%	7%	-15	-25%
SMILES	DT40 TDP1 no CPT	HT1080 IDH1KD tx	HT1080NT lethal	IL-1B inflam inh	TDP1 cell CPT
Cc1ccc(NC(=O)NCc2c(-n3cccc3)sc3c2CCCC3)c(Cl)c1	23µM*	/	/	/	?
CC(NC(=O)COC(=O)c1ccc(N(C)C)cc1)c1ccccc1 (stereo not given)	?	18µM*	-21%	7	?
CNc1ncnc2ccc(-c3ccccc3OC)cc12	21µM*	/	/	/	?
Cc1cc(/N=C/C=C2\N(C)c3ccccc3C2(C)C)n(CCC#N)n1	4.6µM*	3%[9.24 µM]	?	-90*	5.8µM*
COc1ccc(-c2cc(NC=O)c3ncc(-c4ccc(OC)c(OC)c4)n3c2)c(OC)c1	0.033µM*	0.082µM*	0.0073µM*	15	0.041µM*
Cn1cc(C(=O)N/N=C/C2=C(N3CCOCC3)C(=C/c3ccc([N+](=O)[O-])cc3)/CC2)ccc1=O	-27%	-3%	-5%	1	?
O=C(Nc1ccc2c(c1)CCCN2C(=O)c1cccs1)c1ccccc1C(F)(F)F	23µM*	/	/	/	?
Cc1ccc(C)c(N2CCN(c3cc(C)nc4c(-c5ccc(Cl)cc5)c(C)nn34)CC2)c1	-8%	/	/	/	10%
CCOC(=O)c1c(-c2cccs2)csc1NC(C)=O	?	-14%	-10%	-6	-22%
COc1cc2[nH]c3c(Cl)ncnc3c2cc1OC	21µM*	-1%	12%	-61*	?
COc1ccccc1C(=O)N(Cc1cc2cccc(C)c2nc1N1CCC(O)CC1)C1CC1	16µM*	/	/	/	-7%[9.04 µM]
O=C(Nc1cccc(S(=O)(=O)c2cccc(NC(=O)C3CC3)c2)c1)C1CC1	21µM*	?	?	-74*	21µM*
O=[N+]([O-])c1nn(-c2ccc3c(c2)OCCO3)n(O)c1=Nc1ccc(Cl)cc1	16µM*	-3%	-29%	?	23µM*
CCOc1ccc(NC(=O)CC2C(=O)N(c3ccc(Cl)cc3)C(=O)N2Cc2cccs2)cc1 (stereo not given)	13µM*	/	/	/	?
CCOC(=O)C1CCCN(C(=O)c2cc(Nc3ccc(OC)cc3OC)nc3ccccc23)C1 (stereo not given)	21µM*	-3%	1%	6	16µM*
Cc1ccc(OCCSc2nc(NC(C)C)nc(NC(C)C)n2)cc1	?	-20%	-14%	11	?
CC1CCCN(c2ncnc3c2nc2n3CCCCC2)C1 (stereo not given)	?	/	/	/	-24%

Compound activity as filed in PubChem.
